HP1b chromo inh: HTS for Inhibitors of HP1-beta Chromodomain Interactions with Methylated Histone Tails; Chromobox protein homolog 1 (Homo sapiens), P83916; AlphaScreen HP1-beta / biotin-H3K9me3 peptide binding; Potency, µM (doses to about 114 µM), most hits filed as inhibitors; 0.56% of 390,000 active; AID 540317, 2011; also: nearly all actives have a fitted effect of over 70% in size
Target sequence (P83916 whole entry, looked up): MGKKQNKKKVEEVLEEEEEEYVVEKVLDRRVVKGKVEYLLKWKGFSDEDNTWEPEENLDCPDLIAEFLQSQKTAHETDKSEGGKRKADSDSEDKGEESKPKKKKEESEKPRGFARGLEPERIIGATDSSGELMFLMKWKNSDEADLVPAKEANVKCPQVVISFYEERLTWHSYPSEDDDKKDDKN
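Compound inhibition of the preformed complex between 50 nM HP1-beta and 50 nM biotinylated H3K9me3 peptide was read by AlphaScreen. Buffer was PBS pH 7.4 with 0.01% Tween-20. Incubations ran 30 min at room temperature, with 10 ug/mL donor/acceptor beads.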
G9a inh: qHTS Assay for Inhibitors of Histone Lysine Methyltransferase G9a. 8.8% of 350,000 active. Histone-lysine N-methyltransferase EHMT2 (Homo sapiens), Q96KQ7. AID 504332, 2011. G9a H3K9 monomethylation, AlphaScreen, 2 h. Potency, µM (doses to about 102 µM), hits mostly inhibitors; also: nearly all actives have a fitted effect of over 75% in size
Target sequence (Q96KQ7 913-1193 limits assumed): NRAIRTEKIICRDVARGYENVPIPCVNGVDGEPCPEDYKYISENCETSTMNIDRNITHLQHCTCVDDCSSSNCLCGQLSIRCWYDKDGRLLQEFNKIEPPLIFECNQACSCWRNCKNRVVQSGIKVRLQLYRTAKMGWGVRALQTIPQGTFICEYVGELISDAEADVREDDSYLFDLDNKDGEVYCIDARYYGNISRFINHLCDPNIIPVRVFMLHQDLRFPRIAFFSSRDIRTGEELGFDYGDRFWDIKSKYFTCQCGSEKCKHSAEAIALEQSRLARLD
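Enzyme 20 nM + cpd, 15 min RT; add b-H3K9 pep 500 nM / SAM 20 uM; 2 h RT; anti-H3K9me1 Ab 0.5 ug/mL + SA donor / anti-rabbit acceptor beads 20 ug/mL each, 10 min; AlphaScreen read.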
BAZ2B block: qHTS Assay for Inhibitors of BAZ2B | Bromodomain adjacent to zinc finger domain protein 2B (Homo sapiens), Q9UIF8 | AlphaScreen BAZ2B-H3K14Ac peptide displacement | Potency, µM (series often up to 114 µM), usual class: inhibitors | 4.4% of 360,000 active; also: nearly all actives have a fitted effect of over 60% in size
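Protein-peptide AlphaScreen: BAZ2B 50 nM, b-H3K14Ac 50 nM, 1x PBS pH 7.4 + 0.01% Tween-20. Preincubation 30 min RT; cpd 30 min RT (top 110 uM); beads 20 min RT, light-protected.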
L3MBTL1 block: qHTS Assay for the Inhibitors of L3MBTL1; AlphaScreen L3MBTL1–H3K9me1 peptide binding; Lethal(3)malignant brain tumor-like protein 1 (Homo sapiens), Q9Y468; 0.66% of 230,000 active; Potency, µM (highest dose often 57.1 µM), most hits filed as inhibitors; AID 485360, 2010; also: nearly all actives have a fitted effect of over 60% in size
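AlphaScreen proximity signal between nickel-chelate acceptor and streptavidin donor beads (final 10 ug/mL) reports binding of 50 nM L3MBTL1 to 75 nM biotin-H3 K9me1 peptide; complex incubated with compounds 30 min at room temperature; cefsulodin titration as control.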
Sfp inh: qHTS Assay for Inhibitors of Bacillus subtilis Sfp phosphopantetheinyl transferase (PPTase). AID 1490, 2009. 3.5% of 310,000 active. Potency, µM, most hits filed as inhibitors. Biochemical Sfp PPTase activity, qHTS. 4'-phosphopantetheinyl transferase ffp (Bacillus subtilis), Q9F4F7;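 also: the enzyme is Sfp with the accession as filed and its product quenches rhodamine fluorescence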
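Fluorescence-quenching assay with 15 nM Sfp, 5 uM rhodamine-CoA and 12.5 uM BHQ-2-labelled ybbR peptide in pH 7.6 Hepes/MgCl2 buffer. Enzyme was pre-incubated with compound for 15 min at room temperature. Rate was taken from the 30-min fluorescence change (525/598 nm).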
JMJD2A Tudor: qHTS Assay for Inhibitors of JMJD2A-Tudor Domain | Lysine-specific demethylase 4A (Homo sapiens), O75164 | AlphaScreen JMJD2A-Tudor / H3K4me3 peptide binding | Potency, µM (series often up to 114 µM), hits mostly inhibitors | 4.4% of 390,000 active | AID 504339, 2011; also: nearly all actives have a fitted effect of over 50% in size
A number is an active result; n = inactive; u = inconclusive; x = not tested or not shown; [ ] = dose if it differs, or a comment. Most compounds without a hit are left out; they make up all but 12% or so of the library. Calls follow the shape of the dose curve; as a rule, active = well fitted curve in the direction sought with a large enough effect; inconclusive = small, poorly fitted or top-dose-only effect, or another doubt; inactive = no such curve, though single readings can be large; an effect the other way counts as inactive or inconclusive.

SMILES	HP1b chromo inh	G9a inh	BAZ2B block	L3MBTL1 block	Sfp inh	JMJD2A Tudor
O=C(c1nn2c(C(F)(F)F)cc(-c3ccco3)nc2c1Br)N1CCCc2ccccc21	n	18µM	n	n	n	n
COc1cccc(NC(=O)C2CCN(C(=O)N3CC(C)Oc4ccccc43)CC2)c1 (centres undefined)	n	n	n	x	x	n
O=C1NN(c2ccc(F)cc2)C(=O)/C1=C\C=C\c1ccco1	n	u	n	u	n	u
O=C(CCN1C(=O)/C(=C/c2cccs2)SC1=S)Nc1ccccn1	n	3.2µM	u	x	n	n
Cc1ccc(NC2CC(=O)N(c3ccc(C)cc3)C2=O)cc1 (centres undefined)	n	n	n	x	n	n[11.4 µM]
CN(C)c1ncc2nc(-c3cc(F)cc(F)c3)c(=O)n(C)c2n1	x	n[0.501 µM]	x	x	n	x
O=C1CCC[C@@H]2Cc3[nH]c4c(Cl)ccc(Cl)c4c3[C@@H]3CCN1[C@H]23	n	50.1µM	n	n	n	n
COc1ccc(-c2csc3ncnc(Nc4ccccc4)c23)cc1	n	n	n	x	x	n
CC(=O)C1=C(O)C(=O)N(c2cc(C(C)(C)C)on2)C1c1ccc(Br)cc1 (centres undefined)	n	44.7µM	n	n	n	u
O=C(Nc1ccc(Cl)cc1)N1CCc2ccccc2C1	n	u	u	n	79µM	n
N#Cc1c(Cl)nc(SCc2ccccc2)nc1-c1ccccc1	x	x	79.4µM	n	n	x
CCN(CC)c1ccc(C(=C2C=CC(=[N+](CC)CC)C=C2)c2ccccc2)cc1	10µM	x	x	x	u	15.8µM
Oc1ccc(/C=N/N2CCN(Cc3ccccc3)CC2)cc1	n	n[0.501 µM]	n	n[2.29 µM]	n	n
O=C(COC(=O)c1cc(-c2ccco2)nc2ccccc12)NCc1ccc2c(c1)OCO2	n	12.6µM	n	u	n	n
CCCN=Cc1sc2ccc(OCC)cc2c1O	n	u	x	n	50µM	n
Cc1ccc(-n2c(=O)c3ccc(C(=O)NCc4ccco4)cc3n(Cc3ccccc3Cl)c2=O)cc1	n	1.6µM	x	x	x	n
COC(=O)c1c(SC)nc2ccccc2c1OCc1ccccc1C	n	n	n	x	x	n
Cc1ccc(-c2cnc(C3CC3)o2)cc1S(=O)(=O)Nc1ccc(F)cc1Cl	n	n[12.7 µM]	u	x	x	n
O=C(CCCN1C(=O)/C(=C/c2ccco2)SC1=S)Nc1cccc(C(=O)O)c1	u	x	45µM	n	25µM	u
N#CC1=C(N)Oc2cc(O)ccc2C1c1cccnc1 (centres undefined)	n	n	n	n	n	n
Cc1ccc(-n2nc3c(c2NC(=O)c2ccco2)CS(=O)C3)c(C)c1 (centres undefined)	n	14.1µM	n	n	x	n
O=C(COc1cccc2ccccc12)N/N=C/c1ccco1	n	x	u	x	n	n
CC(=O)Cn1cnc2c(sc3nc(C)cc(C)c32)c1=O	n	n	n	n	n	n
COc1ccc(Nc2nnc(SCc3cc(=O)n4ccsc4n3)s2)cc1	n	3.98µM	n	n	56.2µM	22.4µM
O=C(NCCN1CCCCCC1)C1CCC(CNS(=O)(=O)c2cccc3cccnc23)CC1 (centres undefined)	n	45µM	n	x	n	u
SMILES	HP1b chromo inh	G9a inh	BAZ2B block	L3MBTL1 block	Sfp inh	JMJD2A Tudor
N#Cc1c(NCCCO)nc(NCc2ccccc2)c2c1CCN(Cc1ccccc1)C2	u	40µM	32µM	n	n	56µM
O=C(NNc1ccccc1F)c1sccc1Cl	n	x	x	x	x	n
O=C(CCCn1c(=O)c2cccn2c2ccccc21)NCCc1ccc(Cl)cc1	n	u	u	x	x	u
COc1ccc(-c2nc(CS(=O)CC(=O)NC3CCCC(C)C3C)c(C)o2)cc1OC (centres undefined)	n	56.2µM	n	x	n	n
CCn1c2c(c(=N)c3c1CCC3)CCCC2	n	n	n	n	n	n
Nc1nc(SCC(=O)Nc2cccc(Oc3ccccc3)c2)n[nH]1	n	16µM	n	n	n	n
O=C(NCc1ccc2c(c1)OCO2)C(=O)NC1CCCCC1	u	u	n	x	n	50µM
COc1ccc([N+](=O)[O-])cc1C1NN=C(c2ccccc2O)S1 (centres undefined)	n	u	n	n	n	u
CCOC(=O)C1CCN(CC(=O)Nc2cc(C)c3c(=O)oc4ccccc4c3n2)CC1	n	n	n	x	x	n
Fc1ccccc1-c1n[nH]c(=S)n1CC1CCCO1 (centres undefined)	n	n[12.7 µM]	n	n	n	n
COc1ccc(CNC(=O)CS(=O)(=O)c2cccc3nsnc23)cc1	n	n	n	x	x	n
COc1ccc(CCNC(=O)CSc2nnc(Cn3c(=O)sc4ccccc43)n2C)cc1OC	n	n	n	n	n	n
CSc1cccc(NC(=S)N2CCC(c3ccccc3)C2)c1 (centres undefined)	n	n	n	x	n	n
COc1ccc(N2CCN(C(=O)C3CCN(S(=O)(=O)c4cccc5nonc45)CC3)CC2)cc1	n	u	79µM	x	x	n
CC(C)(C)C1CCC2(CC1)NC(=S)N(c1ccccc1)N2 (centres undefined)	n	7.9µM	n	n	u	n
COc1ccc(CC(=O)NCc2n[nH]c(=S)n2-c2ccc(F)cc2)cc1	n	n[12.7 µM]	n	n	n	50µM
Cc1cccc(-n2nc3c(c2NC(=O)c2ccco2)CS(=O)C3)c1C (centres undefined)	n	u	n	n	n	n
COc1ccc(NC(=O)N2CCN(S(=O)(=O)c3ccc4c(ccn4C)c3)CC2)c(OC)c1	n	n	n	x	x	n
O=C(COC(=O)c1ccccn1)c1cccc(Br)c1	n	x	17.8µM	x	n	12.6µM
O=C(c1ccc(C(F)(F)F)cc1)N1CCC(=O)N(C(COCc2ccc(C(F)(F)F)cc2)Cc2ccccc2)CC1 (centres undefined)	n	44.7µM	u	n	n	n
O=C(/C=C/c1ccc(Cl)cc1)NC(=S)Nc1ccc(C(=O)O)cc1	u	u	50µM	x	n	22µM
C=C1C[C@@]23C[C@@]1(O)CC[C@@H]2[C@]12C=C[C@@H](O)[C@](C)(C(=O)O1)[C@@H]2[C@@H]3C(=O)O	x	x	x	x	n	x
COc1ccc(N2C(=O)CSC2c2ccccc2[N+](=O)[O-])cc1 (centres undefined)	n	50µM	n	n	n	n
CC(C)CCOc1ccc(/C=N/N2C(=O)CSC2=S)cc1	n	n	n	x	n	n
COc1ccc2nc(N=Nc3c(O)ccc4ccccc34)sc2c1	x	3.16µM	2.82µM	u	n	x
Cc1noc(C)c1CSc1nnc(-c2ccccc2F)n1CCc1ccccc1	n	40µM	n	n	n	n
CCOc1ccc(N(C)S(=O)(=O)c2c(C(=O)N3CCC(C)CC3)c(C)n(C)c2C)cc1	n	n	n	x	x	n
